Results filed as inconclusive are left out. Active and inactive are the calls of the source. Unless noted, calls come from the whole dose curve; as a rule, active = well fitted curve in the direction sought with a large enough effect in the repeat runs; inconclusive = weak or mixed curves; inactive = no such curve, though single readings can be large; an effect the other way counts as inactive or inconclusive.
Columns and labels:
[1] = qHTS assay to identify small molecule agonists of the NFkB signaling pathway (AID 1159509; active = well fitted curve in the direction sought with a large enough effect in the signal ratio in the repeat runs, not every such curve was filed as active; the % refers to the signal ratio; note: series mostly up to about 61 µM)
Method in brief: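 NFkB-bla ME-180 cells with a beta-lactamase reporter under an NF-kB response element were plated overnight, treated with compounds in DMSO for 5 hr at 37 C, then loaded with FRET substrate for 1.5 hr at room temperature.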

[2] = qHTS assay to identify small molecule agonists of the endoplasmic reticulum stress response signaling pathway (AID 1159516; active = well fitted activation curve with a large enough effect in the signal ratio in the repeat runs, not every such curve was filed as active; the % refers to the signal ratio)
Method in brief: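 Reporter HeLa cells (ESRE-beta-lactamase) underwent 5 hr compound incubation at 37 C and 5% CO2 in quantitative HTS format. Detection followed 2 hr of FRET substrate loading at room temperature.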

[3] = qHTS assay to identify small molecule agonists of the endoplasmic reticulum stress response signaling pathway - cell viability counter screen (AID 1159517; calls by dose curve;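 note: HeLa cells carrying an ER stress response element beta-lactamase reporter; series mostly up to about 61 µM; nearly all actives have a fitted effect of over 50% in size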)
Method in brief: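 Luminescence readout: CellTiter-Glo, 30 min RT, same wells as the ESRE-bla reporter read. HeLa ESRE-bla, 1,500 cells/well, o/n 37 C; cpd 5 hr 37 C/5% CO2.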

[4] = qHTS assay to identify small molecule antagonists of the retinoid-related orphan receptor gamma (ROR-gamma) signaling pathway - cell viability counter screen (AID 1159520); note: nearly all actives have a fitted effect of over 50% in size
Method in brief: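 Tet-on ROR gamma CHO cells (1,000/well) were plated 4 hr, given compounds in DMSO for 2 hr at 37 C, then induced with 1 uM final doxycycline for 16 hr. Viability was read as ATP by CellTiter-Glo luminescence after 30 min.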

[5] = target: Nuclear receptor ROR-gamma (Homo sapiens) (UniProt P51449); assay: qHTS assay to identify small molecule antagonists of the retinoid-related orphan receptor gamma (ROR-gamma) signaling pathway (AID 1159521;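 note: CHO cells with doxycycline inducible ROR-gamma driving an RORE luciferase reporter; top concentration of the series differs between compounds; nearly all actives have a fitted effect of over 50% in size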)
Method in brief: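 Readout: ONE-Glo luciferase luminescence, 30 min at room temperature. System: Tet-on RORγ CHO, RORE-LUC. Sequence: compound 2 h, doxycycline 1 uM final, 16 h at 37 C.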

[6] = qHTS assay to identify small molecule agonists of the AP-1 signaling pathway - cell viability counter screen (AID 1159525; calls by dose curve; note: nearly all actives have a fitted effect of over 55% in size)
Method in brief: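 ME-180 AP-1-bla, 2500 cells/well, Opti-MEM + 0.5% dialyzed FBS; overnight 37 °C; cpd 15-pt titration, 5 h 37 °C; CellTiter-Glo 30 min RT; luminescence read; normalised to TOAB and DMSO controls.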

[7] = target: Retinoic acid receptor RXR-alpha (Homo sapiens) (UniProt P19793); assay: qHTS assay to identify small molecule agonists of the RXR signaling pathway (AID 1159527; calls by dose curve; note: nearly all actives have a fitted effect of over 35% in size)
Method in brief: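 Reporter activation is measured as beta-lactamase activity via FRET substrate cleavage (emission 460/530 nm) in HEK 293T cells expressing an RXR-alpha-driven bla construct, following 16 hr compound exposure at 37 C.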

[8] = qHTS assay to identify small molecule agonists of the RXR signaling pathway - cell viability counter screen (AID 1159529); note: series mostly up to about 77 µM; nearly all actives have a fitted effect of over 50% in size
Method in brief: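 Tox21 10K compounds were tested for cytotoxicity against GeneBLAzer RXR-alpha HEK 293T cells grown in 2% charcoal-stripped FBS. Exposure lasted 16 hr at 37 C, 5% CO2; viability read by CellTiter-Glo luminescence.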

[9] = qHTS assay to identify small molecule antagonists of the retinoid acid receptor (RAR) signaling pathway - cell viability counter screen (AID 1159551); note: nearly all actives have a fitted effect of over 35% in size
Method in brief: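 Seed C3RL4 cells; next day add compound, then retinol to 1 uM final; incubate 6 h at 37 C; add CellTiter-Glo; read luminescence after 30 min at RT.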

[10] = qHTS assay to identify small molecule antagonists of the retinoic acid receptor (RAR) signaling pathway (AID 1159552; note: nearly all actives have a fitted effect of over 50% in size)
Method in brief: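 Overnight-plated C3RL4 reporter cells get compound, then retinol to 1 uM final; plates sit 6 hr at 37 C, 5% CO2. A luciferase reagent is added and light output recorded after 30 min at room temperature.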

[11] = qHTS assay to identify small molecule agonists of the retinoic acid receptor (RAR) signaling pathway (AID 1159553)
Method in brief: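 Activation of retinol signaling was monitored via a RARE luciferase reporter in C3RL4 cells. After 6 hr compound treatment at 37 C, detection reagent was added for 30 min at room temperature before luminescence reading.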

[12] = qHTS assay to identify small molecule antagonists of the vitamin D receptor (VDR) signaling pathway - cell viability counter screen (AID 743225); note: nearly all actives have a fitted effect of over 50% in size
Method in brief: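 Cytotoxicity toward the VDR-bla HEK 293T line was scored by ATP-based CellTiter-Glo luminescence, read in the wells already used for the beta-lactamase readout after 16 h compound treatment under 3 nM 1-alpha,25-dihydroxyvitamin D3 stimulation.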

[13] = qHTS assay to identify small molecule agonists of the AP-1 signaling pathway (AID 1159526; calls by dose curve)
[14] = qHTS assay to identify small molecule antagonists of the estrogen related receptor (ERR) signaling pathway - cell viability counter screen (AID 1224818);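 note: series mostly up to about 46 µM; viability measured after 17.5 h of compound exposure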
Method in brief: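 In the same ERR cell assay, compound-treated wells (17.5 h, 37 C) were multiplexed with a fluorogenic viability reagent, CellTiter-Fluor, read after 30 min to flag cytotoxic substances.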

[15] = qHTS assay to identify small molecule antagonists of the estrogen related receptor (ERR) signaling pathway (AID 1224819)
Method in brief: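 qHTS in ERR cells, 2,000/well, 1536 format. Cpd (DMSO) added after 6 h settle, 18 h 37 C. One-Glo luminescence, 30 min RT.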

[16] = qHTS assay to identify small molecule agonists of the estrogen related receptor (ERR) signaling pathway (AID 1224820)
Method in brief: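 ERR reporter cells (NTP line) plated 2,000/well, incubated 6 h at 37 C/5% CO2, then pinned with compounds in DMSO and held 18 h at 37 C. One-Glo added; luminescence read after 30 min at room temperature.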

[17] = test system: estrogen-related receptor alpha (ERRalpha) with PGC-1alpha coactivator, human; assay: qHTS assay to identify small molecule antagonists of the estrogen related receptor signaling pathway with the pleiotropic PPARgamma coactivator (PGC) (AID 1224821; calls by dose curve)
Method in brief: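 Cells engineered for PGC/ERR signalling (line from NTP) were plated 6 h at 37 C/5% CO2, then exposed to DMSO-dissolved compound for 18 h at 37 C. Luciferase activity was read by One-Glo luminescence after 30 min at room temperature.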

[18] = qHTS assay to identify small molecule antagonists of the estrogen related receptor signaling pathway with the pleiotropic PPARgamma coactivator (PGC) cell viability counter screen (AID 1224822; note: series mostly up to about 46 µM)
Method in brief: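 Compounds in DMSO, with positive and negative controls, were applied to PGC/ERR cells (2,000/well) and left 17.5 h at 37 C before CellTiter-Fluor detection.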

[19] = qHTS assay to identify small molecule agonists of the estrogen related receptor signaling pathway with the pleiotropic PPARgamma coactivator (PGC) (AID 1224823)
Method in brief: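 PGC/ERR reporter cells were seeded, rested 6 h at 37 C/5% CO2, then exposed to compounds in DMSO by pin transfer for 18 h at 37 C. Luciferase activity was read as luminescence after One-Glo reagent and 30 min at room temperature.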

Measured: Potency

Sequence of Retinoic acid receptor RXR-alpha (Homo sapiens) (P19793 whole entry, looked up): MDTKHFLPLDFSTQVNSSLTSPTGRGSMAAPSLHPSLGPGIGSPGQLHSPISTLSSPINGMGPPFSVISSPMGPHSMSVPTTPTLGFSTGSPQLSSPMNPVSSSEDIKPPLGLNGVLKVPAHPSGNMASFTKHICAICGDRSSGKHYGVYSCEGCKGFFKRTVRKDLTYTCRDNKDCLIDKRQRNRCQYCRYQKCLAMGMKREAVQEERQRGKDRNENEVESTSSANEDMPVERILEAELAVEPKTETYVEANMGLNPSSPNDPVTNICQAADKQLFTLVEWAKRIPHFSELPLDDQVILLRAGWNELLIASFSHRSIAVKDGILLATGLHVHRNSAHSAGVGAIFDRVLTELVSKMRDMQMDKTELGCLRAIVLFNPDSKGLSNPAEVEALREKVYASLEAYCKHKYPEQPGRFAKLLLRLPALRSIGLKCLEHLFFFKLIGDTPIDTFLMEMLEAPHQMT

CCC(=O)O[C@@H]1C[C@H]2CC[C@]1(C)C2(C)C
not listed: [12] | [13] | [14] | [15] | [16] | [17] | [18] | [19]
inactive: all other assays above

O=C(O)c1cccnc1Nc1cccc(C(F)(F)F)c1
not listed: [2] | [7] | [11]
inactive: all other assays above

COc1cccc([C@H](O)C2CCN(CCc3ccc(F)cc3)CC2)c1OC
inactive: [12] | [1] | [2] | [3] | [4] | [5] | [6] | [13] | [9] | [11]

CCCc1ccc(OC)cc1
not listed: [7] | [10] | [14] | [15] | [16] | [17] | [18] | [19]
inactive: all other assays above

CC(C)CCCCCCCOC(=O)c1ccc(C(=O)OCCCCCCCC(C)C)c(C(=O)OCCCCCCCC(C)C)c1
inactive: [12] | [1] | [2] | [3] | [4] | [5] | [6] | [13] | [9]

Nc1ccc(F)cc1F
inactive: [12] | [1] | [2] | [3] | [4] | [6] | [13] | [8] | [9]

FC1(F)C(F)(F)C(F)(F)C2(F)C(F)(C1(F)F)C(F)(F)C(F)(F)C1(F)C(F)(F)C(F)(F)C(F)(F)C(F)(F)C12F (centres undefined)
inactive: [12] | [1] | [3] | [4] | [5] | [13] | [8] | [9]

CC(C)NC(=O)c1ccccc1N
inactive: [12] | [1] | [2] | [3] | [4] | [5] | [6] | [13] | [8] | [11]

COc1ccc(CN(CCN(C)C)c2ncccn2)cc1
inactive: [1] | [2] | [3] | [4] | [6] | [7] | [8] | [11]

O=C(NC1CCN(CCc2c[nH]c3ccccc23)CC1)c1ccccc1
inactive: [12] | [1] | [2] | [3] | [4] | [6] | [7] | [8] | [9] | [11]

CCCCOC(=O)CC#N
inactive: [12] | [1] | [2] | [3] | [4] | [13] | [8] | [9] | [10]

COc1ccc(C(=O)c2ccc(C)cc2)c(O)c1
inactive: [12] | [1] | [3] | [4] | [6] | [13] | [8] | [9]
